# Test results published in PubChem BioAssay (NCATS).
# Results filed as inconclusive are left out. Calls of active or inactive are those of the source. The call rests on the fitted dose curve.
# Assay: Cytotoxicity counterscreen for inhibitors of SARS-CoV-2 cell entry (AID 1645845); further: nearly all actives have a fitted effect of over 50% in size; on activity change, negative = cytotoxicity: on the % scale 0 is the no-effect control and ±100 the full control effect
# Conditions: cell viability (SARS-CoV-2 entry assay cells); series mostly up to 57.1 µM; activity change, negative = cytotoxicity: at the top concentration
# Outline: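 Counterscreen run in the same HEK293-ACE2 line as the pseudotyped-particle entry assay, without particles. Viability after 48 h at 37 C was read as ATP luminescence, scaled between cell-containing and cell-free wells.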
# Potency means the concentration at half of the fitted maximal effect.
SMILES,"activity change, negative = cytotoxicity",Potency,outcome
CCn1c(N)c(C(=O)NC)c(=O)c2ccc(C#CC(C)(O)COC)nc21 (stereo unspecified),-11.9% (inactive),–,–
CC(C)N(CCCNC(=O)Nc1ccc(C(C)(C)C)cc1)C[C@H]1O[C@@H](n2cc(Br)c3c(N)ncnc32)[C@H](O)[C@@H]1O,–,31.6 µM (active),–
CCn1c(=O)c2c(nc(/C=C/c3ccc(OC)c(OC)c3)n2C)n(CC)c1=O,–,–,inactive
COc1ncc(-c2ccc3c(Nc4cc(Oc5cc(F)cc(F)c5)cc(C(=O)O)c4)c(S(=O)(=O)NC4CC4)cnc3c2)c(OC)n1,-4.96% (inactive),–,–
Cc1cc(Nc2cc(N)ncn2)c(=O)n2c1C(=O)NC21CCCCC1,–,–,inactive [at 27.1 µM]
C=CCN(/C=C1\C(=O)O[C@@H](COC)[C@]2(C)C1=C(O)C(=O)C1=C2[C@@H](OC(C)=O)C[C@]2(C)C(=O)CC[C@H]12)CC=C,-5.32% (inactive),–,–
CC(=O)Nc1ccc(C(=O)Nc2ccccc2N)cc1,–,7.08 µM (active),–
C=CC(=O)Nc1cc(N2CCN(CC)CC2)ccc1Nc1cc(N(C)C(=O)Nc2c(Cl)c(OC)cc(OC)c2Cl)ncn1,–,–,inactive
CCOc1ccc(-n2c([C@@H](C)N(Cc3cccnc3)C(=O)Cc3ccc(F)c(C(F)(F)F)c3)nc3ncccc3c2=O)cc1,–,–,inactive
O=C(NCC(=O)N1CC[C@H](NC2CCC(O)(c3ccc(-c4ncccn4)cn3)CC2)C1)c1cccc(C(F)(F)F)c1 (stereo partly specified),-1.6% (inactive),–,–
CC(C)(O)c1coc(S(=O)(=O)NC(=O)Nc2c3c(cc4c2CCC4)CCC3)c1,–,–,inactive
O=c1sn(-c2cccc3ccccc23)c(=O)n1Cc1ccccc1,4.69% (inactive),–,–
CCN(C(=O)c1ccccc1OC)c1cc2c(cc1N1CCNC[C@H]1C)n(C)c(=O)n2C,–,–,inactive
CO[C@H]1O[C@@H]2O[C@@]3(C)CC[C@H]4[C@H](C)CC[C@@H]([C@H]1C)[C@@]24OO3,-7.68% (inactive),–,–
N[C@@H]1CN(c2c(F)cc3c(=O)c(C(=O)O)cn([C@@H]4C[C@@H]4F)c3c2Cl)CC12CC2,–,–,inactive
C=CC(=O)Nc1ccc2ncnc(Nc3cccc(Br)c3)c2c1,–,14.1 µM (active),–
Cc1cc(-c2cc(OC(=O)c3ccccc3)ccc2Cl)cc2nnc(Nc3ccc(OCCN4CCCC4)cc3)nc12,–,–,inactive [at 27.1 µM]
O=c1oc2c(C3OCCCO3)c(O)ccc2c2c1CNCC2,-3.46% (inactive),–,–
Oc1ccc(Nc2nc(-c3ccc(Cl)cc3)cs2)cc1,-26.4% (inactive),–,–
C=CC(=O)N1C[C@H](Nc2ncnc3[nH]ccc23)CC[C@@H]1C,–,–,inactive
C[C@]12CC[C@H](O)CC1=CC[C@@H]1[C@@H]2CC[C@]2(C)C(c3cccnc3)=CC[C@@H]12,–,–,inactive [at 27.1 µM]
CN[C@@H](C)C(=O)N[C@H](C(=O)N1CCC[C@H]1c1nc(C(=O)c2ccc(F)cc2)cs1)C1CCCCC1,-7.89% (inactive),–,–
Cn1c(-c2ccccc2C(F)(F)F)nnc1C12CCC(c3noc(C4CC(F)(F)C4)n3)(CC1)CC2,–,–,inactive
CCCNC(=O)c1cn2ncnc(Nc3cc(C(=O)NC4CC4)ccc3C)c2c1C,–,–,inactive
C[C@H](Nc1nc(N[C@H](C)C(F)(F)F)nc(-c2cccc(Cl)n2)n1)C(F)(F)F,–,–,inactive
CN1C(=O)N[C@@H](Cc2c[nH]c3c(Cl)cccc23)C1=O,-11.8% (inactive),–,–

# Assay: Primary qHTS to identify inhibitors of SARS-CoV-2 cell entry (AID 1645846); further: nearly all actives have a fitted effect of over 45% in size
# Conditions: SARS-CoV-2 pseudovirus cell entry assay, luminescence; activity change, negative = inhibition: at 57.1 µM (top of the series) unless noted
# Outline: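 HEK293 cells stably expressing human ACE2, pre-treated 1 h with compound, then infected with MLV particles pseudotyped with Wuhan-Hu-1 spike (C-terminal 19-aa truncation). Luciferase luminescence after 48 h at 37 °C, normalised to spike PP and bald PP.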
SMILES,"activity change, negative = inhibition",outcome,Potency
COc1ncc(Nc2ncc([C@H](C)N3CCN(S(C)(=O)=O)CC3)cc2-c2nc(C)nc(N)n2)cc1F,-47.8%,–,–
CCOc1cc(/C=C2/C(=O)N(c3ccccc3)N=C2C)cc(Cl)c1OCC(=O)OC,-12.7%,–,–
C=Cc1cc(O)cc2nc(-c3ccc(O)c(F)c3)oc12,-0.0201%,–,–
COc1ccccc1C(=O)Nc1cc2c(cc1N1CCCCC1)n(C)c(=O)n2C,-21.1%,–,–
c1cn2cc(-c3ccc4cn[nH]c4c3)nc(Nc3ccc(N4CCOCC4)cc3)c2n1,-27%,–,–
CNc1nc(Nc2cnn([C@H]3CCN(C4COC4)C[C@@H]3F)c2Cl)ncc1C(F)(F)F,–,inactive,–
CCOc1cc(C(=O)N2CCC(N3CCN(C)CC3)CC2)ccc1Nc1ncc2c(n1)N(C1CCCC1)c1ccccc1C(=O)N2C,–,–,25.1 µM (active)
CC(C)(C)Sc1c(CC(C)(C)C(=O)O)n(Cc2ccc(Cl)cc2)c2ccc(OCc3ccc4ccccc4n3)cc12,–,inactive,–
CN(C)Cc1ccc(S(=O)(=O)n2ccc(/C=C/C(=O)NO)c2)cc1,2%,–,–
CCOCc1nc2c(N)nc3ccccc3c2n1CC(C)(C)O,-25%,–,–
COc1cccc2c1c(O)c(C(=O)N(C)c1ccc(C(F)(F)F)cc1)c(=O)n2C,-9.47%,–,–
COc1cc(C)[nH]c(=O)c1CN1CCc2c(Cl)cc([C@H](OC)C3COC3)c(Cl)c2C1=O,–,inactive,–
CC(=O)N1CCC(Nc2cc(C(=O)NC[C@H](O)CN3CCc4ccccc4C3)ncn2)CC1,–,inactive,–
Cc1c(-c2c(-c3ccc(F)o3)sc3ncnc(O[C@@H](Cc4ccccc4OCc4ccnn4CC(F)(F)F)C(=O)O)c23)ccc(OCCN2CCN(C)CC2)c1Cl,-7.93%,–,–
CCn1c(N)c(C(=O)NC)c(=O)c2ccc(C#CC(C)(O)COC)nc21 (stereo unspecified),2.21%,–,–
CC(C)N(CCCNC(=O)Nc1ccc(C(C)(C)C)cc1)C[C@H]1O[C@@H](n2cc(Br)c3c(N)ncnc32)[C@H](O)[C@@H]1O,–,–,35.5 µM (active)
CCn1c(=O)c2c(nc(/C=C/c3ccc(OC)c(OC)c3)n2C)n(CC)c1=O,–,inactive,–
COc1ncc(-c2ccc3c(Nc4cc(Oc5cc(F)cc(F)c5)cc(C(=O)O)c4)c(S(=O)(=O)NC4CC4)cnc3c2)c(OC)n1,-25%,–,–
Cc1cc(Nc2cc(N)ncn2)c(=O)n2c1C(=O)NC21CCCCC1,–,inactive [at 27.1 µM],–
C=CCN(/C=C1\C(=O)O[C@@H](COC)[C@]2(C)C1=C(O)C(=O)C1=C2[C@@H](OC(C)=O)C[C@]2(C)C(=O)CC[C@H]12)CC=C,–,inactive,–

SMILES,"activity change, negative = inhibition",outcome,Potency
CC(=O)Nc1ccc(C(=O)Nc2ccccc2N)cc1,–,inactive,–
C=CC(=O)Nc1cc(N2CCN(CC)CC2)ccc1Nc1cc(N(C)C(=O)Nc2c(Cl)c(OC)cc(OC)c2Cl)ncn1,-6.15%,–,–
CCOc1ccc(-n2c([C@@H](C)N(Cc3cccnc3)C(=O)Cc3ccc(F)c(C(F)(F)F)c3)nc3ncccc3c2=O)cc1,-17.6%,–,–
O=C(NCC(=O)N1CC[C@H](NC2CCC(O)(c3ccc(-c4ncccn4)cn3)CC2)C1)c1cccc(C(F)(F)F)c1 (stereo partly specified),-29.7%,–,–
CC(C)(O)c1coc(S(=O)(=O)NC(=O)Nc2c3c(cc4c2CCC4)CCC3)c1,–,inactive,–
O=c1sn(-c2cccc3ccccc23)c(=O)n1Cc1ccccc1,–,inactive,–
CCN(C(=O)c1ccccc1OC)c1cc2c(cc1N1CCNC[C@H]1C)n(C)c(=O)n2C,-9.57%,–,–
CO[C@H]1O[C@@H]2O[C@@]3(C)CC[C@H]4[C@H](C)CC[C@@H]([C@H]1C)[C@@]24OO3,-14.8%,–,–
N[C@@H]1CN(c2c(F)cc3c(=O)c(C(=O)O)cn([C@@H]4C[C@@H]4F)c3c2Cl)CC12CC2,-5.2%,–,–
C=CC(=O)Nc1ccc2ncnc(Nc3cccc(Br)c3)c2c1,–,–,7.94 µM (active)
Cc1cc(-c2cc(OC(=O)c3ccccc3)ccc2Cl)cc2nnc(Nc3ccc(OCCN4CCCC4)cc3)nc12,-21.1% [at 27.1 µM],–,–
O=c1oc2c(C3OCCCO3)c(O)ccc2c2c1CNCC2,1.62%,–,–
Oc1ccc(Nc2nc(-c3ccc(Cl)cc3)cs2)cc1,–,–,28.2 µM (active)
C=CC(=O)N1C[C@H](Nc2ncnc3[nH]ccc23)CC[C@@H]1C,–,inactive,–
C[C@]12CC[C@H](O)CC1=CC[C@@H]1[C@@H]2CC[C@]2(C)C(c3cccnc3)=CC[C@@H]12,–,inactive [at 27.1 µM],–
CN[C@@H](C)C(=O)N[C@H](C(=O)N1CCC[C@H]1c1nc(C(=O)c2ccc(F)cc2)cs1)C1CCCCC1,-6.26%,–,–
Cn1c(-c2ccccc2C(F)(F)F)nnc1C12CCC(c3noc(C4CC(F)(F)C4)n3)(CC1)CC2,-12.8%,–,–
CCCNC(=O)c1cn2ncnc(Nc3cc(C(=O)NC4CC4)ccc3C)c2c1C,-27.9%,–,–
C[C@H](Nc1nc(N[C@H](C)C(F)(F)F)nc(-c2cccc(Cl)n2)n1)C(F)(F)F,-8.78%,–,–
CN1C(=O)N[C@@H](Cc2c[nH]c3c(Cl)cccc23)C1=O,1.88%,–,–
